From PubChem BioAssay (NCI)
The panel holds about 83,000 compounds, 20% with a hit somewhere; the sample as a whole holds those more often.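 How to read the values: 0–100, growth inhibition (40 = 60% inhibited); 0, no net growth; -100 to 0, cell death (-40 = 40% of starting cells died; -100 = all dead).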 Unmarked numbers belong to inactive results. Calls of active or inactive are those of the source.

The molecules below were run on MCF7 breast (assay: NCI-60 one-dose screen, 48 h (100 = growth as untreated, 0 = no growth, -100 = all killed)). Settings: 10 µM unless noted.
Procedure: Growth inhibition of the MCF7 human tumor cell line is measured as a screen for anti-cancer activity. Cells are grown in 96 well plates and exposed to the test compound for 48 hours. Compounds are tested at a single concentration, which is 10^-5 M for most compounds. The reported endpoint is percent growth (GI% or GIPRCNT), where numbers from 0 - 100% represent growth inhibition, and numbers from -100% - 0 represent cell death. For example, a value of 40 represents 60% growth inhibition. A value of 0 means no net growth occurred over the course of the experiment. A value of -40 indicates 40% of cells at the beginning of the experiment died by the end of the experiment. A value of -100 means all cells are dead at the end of the experiment.
NCI-60 Human Tumor Cell Lines Screen was performed using the standard one-dose NCI protocol, which is described in more detail at https://dtp.cancer.gov/discovery_development/nci-60/default.htm.
Compounds with GIPRCNT values below 10 were considered active. Activity score was based on GIPRCNT using the following formula: […]
Score is 0 for GIPRCNT values of 100 or above, 50 for GIPRCNT values of 0, and 100 for GIPRCNT values of -100.

Compound	growth
N#Cc1c(-c2cccs2)cc(-c2cccnc2)[nH]c1=O	92.4%
O=C1Nc2ccc(Br)cc2/C1=N/c1n[nH]c(=S)s1	91.7%
N#Cc1cccc(NC(=O)c2oc3ccccc3c2-c2cnn(-c3ccccc3)c2)c1	57.3% [50 µM]
Cc1ccc(Sc2oc(-c3ccc(C)cc3)nc2[P+](c2ccccc2)(c2ccccc2)c2ccccc2)cc1	-23.8% (active)
Fc1cc(F)cc(C(c2c[nH]c3ccccc23)c2c[nH]c3ccccc23)c1	110%
COC(=O)/C=C1/SC(=Nc2ccc(C)cc2)N(CCc2c[nH]c3ccc(O)cc23)C1=O	18.6%
N#C/C(=C\c1ccc(-c2ccc(Cl)cc2)o1)C(=O)Nc1ncc(Cc2ccc(Cl)cc2)s1	45.9%
COc1ccc(NC(=O)c2sc3nc(C)c(C(=O)/C=C/c4cccc(OC)c4)cc3c2N)cc1	14.3%
O=C(N/N=C/c1ccc(F)cc1)c1ccc(C(F)(F)F)nc1Nc1cccc(C(F)(F)F)c1	-18.6% (active)
O=C(c1ccc(Cl)cc1)N1CCN(c2ccnc3cc(Cl)ccc23)CC1	83.7%
N#Cc1nc(-c2ccccc2)oc1S(=O)(=O)N1CCOCC1	32.5%
CCOC(=O)C(=Cc1cccc(Cl)c1)C(=O)OCC	8.93% (active)
C=C(C)[C@@H]1CC[C@]2(C(=O)NCCNCCN)CC[C@]3(C)[C@H](CC[C@@H]4[C@@]5(C)C/C(=C/c6ccncc6)C(=O)C(C)(C)[C@@H]5CC[C@]43C)[C@@H]12	97.6%
Oc1c(Cl)cc(Cl)c2ccc(Cn3cc(-c4ccc(C(F)(F)F)cc4)nn3)nc12	29.4%
CC(C)c1ccc(COCc2cc(CN3CCCC3)c(O)c3ncccc23)cc1	7.67% (active)
NC(=O)c1c(NC(=O)c2ccccc2)sc2c1CCC(=O)C2	4.2% (active)
CN(C)CCNC(=O)c1cccc(-c2cnc3ccc(-c4ccc5c(c4)OCO5)nn23)c1	27.1%
COc1cc(/C=C\c2cc(/C=C\c3ccc(O)c(OC)c3)n(C(=O)COc3ccc(Cl)cc3Cl)n2)ccc1O	4.21% (active)
O=[N+]([O-])c1ccc(N/N=C(/C(=N/Nc2ccc([N+](=O)[O-])cc2)c2ccccc2)c2ccccc2)cc1	60.2%
C/C(=C(/c1ccc(Cl)cc1)c1ccc(OCCN2CCCC2)cc1)c1ccc(Cl)cc1	34.1%

Compound	growth
CCc1ccc(C(=O)/C=C/C23c4ccccc4C(c4ccccc42)C2C(=O)NC(=O)C23)cc1 (stereo not given)	16.6%
N#Cc1nn(-c2cc(=O)[nH]c3ccc(Cl)cc23)c(N)c1C#N	100%
O=C(Nc1nn(-c2ccc(Cl)cc2Cl)nc1-c1ccccc1)c1ccccc1	105%
C=CCc1c(O)c(C(=O)/C=C/c2ccc(Cl)cc2)c(OC)c2ccoc12	21.4%
Cc1ccc(-c2nc(/C=C3/C(=O)Nc4ccccc43)c3ccccn23)cc1	37.2%
CNC(=O)c1c(NC(=O)c2ccc(C(F)(F)F)cc2)sc2c1CCC(=O)C2	0.392% (active)
CC(=O)OC[C@]12CCC(C)(C)C[C@H]1[C@@]1(O)[C@H](O)C[C@@H]3[C@@]4(C)CCCNC(C)(C)[C@@H]4CC[C@@]3(C)[C@]1(C)CC2	102%
CN1CCN(c2ccc(C(=O)Nc3cccc(C#Cc4cccc5[nH]nc(N)c45)c3)cc2C(F)(F)F)CC1	-71.6% (active)
CCCCNC(=O)Oc1ccc(/C(=C(/CC)Cc2ccccc2)c2ccc(OCCN3CCCCCC3)cc2)cc1	0.876% (active)
O=C(O)/C(=C\c1ccc(Cl)cc1)c1ccc(Cl)cc1	92.9%
O=C(/C=C(/C=C/c1cccc2[nH]ccc12)OB(F)F)/C=C/c1cccc2[nH]ccc12	4.29% (active)
O=C1/C(=C/c2ccc(F)cc2)COc2ccc(O)cc21	7.92% (active)
CCN1C(=O)N(CC)C2C1NN=c1s/c(=C\c3cccc([N+](=O)[O-])c3)c(=O)n12 (stereo not given)	17.1%
COc1cc(C(=O)n2nc(N3CCN(C)CC3)c3cc(N)ccc32)cc(OC)c1OC	11.6%
COc1ccc(OC)c(C(=O)/C=C/c2cc3c(c(OC)c2OC)OCO3)c1	31.4%
COC(=O)CNC(=O)[C@H](Cc1ccccc1)NCc1ccncc1	92.9%
COc1ccc(C(=O)Nc2cccc(C3CC(=O)c4c(cc(OC)c(OC)c4OC)O3)c2)cc1 (stereo not given)	15.2%
Cc1cc2c([nH]1)CSc1cc(S(=O)(=O)c3ccccc3)c(=O)[nH]c1-2	-0.665% [100 µM] (active)
N#Cc1cccc(F)c1	112%
CCOC(=O)c1cc2c(=O)oc3ccccc3c2oc1=O	99.8%
